{
  "source": "PubChem BioAssay (Tox21)",
  "note": "Unmarked numbers belong to inactive results. Inconclusive results are not listed. Where a call stands in place of a potency, no number is given. Active and inactive are the calls of the source. Calls follow the shape of the dose curve; as a rule, active = well fitted curve in the direction sought with a large enough effect in the repeat runs; inconclusive = weak or mixed curves; inactive = no such curve, though single readings can be large; an effect the other way counts as inactive or inconclusive.",
  "data": [
    {"test": "Caspase-3/7 induction in CHO-K1 cells by small molecules, qHTS assay (AID 1346980); also: nearly all actives have a fitted effect of over 15% in size", "conditions": "CHO-K1 caspase-3/7 induction, Caspase-Glo luminescence, 17 h; series mostly up to 92.4 µM", "in_short": "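Luminescent Caspase-Glo 3/7 read (30min, room temperature) quantified apoptosis induction. Cells were wild-type CHO-K1, treated with compound for 17hr at 37 C and 5% CO2.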", "values": [
      {"smiles": "O=C1C=CC(=O)N1", "Potency": "inactive"},
      {"smiles": "C[C@H]1[C@H]2CC[C@H]3[C@@H]4CC=C5C[C@@H](N(C)C)CC[C@]5(C)[C@H]4CC[C@]23CN1C", "Potency": "inactive"},
      {"smiles": "CN(C)CCCOC1(Cc2ccccc2)CCCCCC1", "Potency": "inactive"},
      {"smiles": "COC(=O)C1=C(C)NC(C)=C(C(=O)OCCc2ccc(N3CCN(C(c4ccccc4)c4ccccc4)CC3)cc2)C1c1cccc([N+](=O)[O-])c1", "note": "(stereo unspecified)", "Potency": "inactive"},
      {"smiles": "COc1cccc(N)c1", "Potency": "inactive"},
      {"smiles": "O=C(OC[C@H]1O[C@@H](OC(=O)c2cc(O)c(O)c(OC(=O)c3cc(O)c(O)c(O)c3)c2)[C@H](OC(=O)c2cc(O)c(O)c(OC(=O)c3cc(O)c(O)c(O)c3)c2)[C@@H](OC(=O)c2cc(O)c(O)c(OC(=O)c3cc(O)c(O)c(O)c3)c2)[C@@H]1OC(=O)c1cc(O)c(O)c(OC(=O)c2cc(O)c(O)c(O)c2)c1)c1cc(O)c(O)c(OC(=O)c2cc(O)c(O)c(O)c2)c1", "caspase-3/7 activation": "0.641% [at 19 µM]"},
      {"smiles": "c1ccc(CSCc2ccccc2)cc1", "Potency": "inactive"}
    ]},
    {"test": "Caspase-3/7 induction in HepG2 cells by small molecules, qHTS cell viability counter screen (AID 1346981); also: nearly all actives have a fitted effect of over 30% in size; also: potency is read from the fitted curve at half-maximal effect", "conditions": "CellTiter-Fluor fluorescence, 17 h; series mostly up to 92.4 µM", "in_short": "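In this quantitative HTS counter screen, compounds delivered in DMSO were left on unmodified HepG2 cells for 16 hr at 37 C. Viability was then determined fluorometrically with CellTiter-Fluor, in parallel with caspase-3/7 induction in the same wells.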", "values": [
      {"smiles": "CCN(C(=O)c1cc(C)cc(OC[C@H](C)Nc2ccncc2)c1)C(C)C", "Potency": "inactive"},
      {"smiles": "C[n+]1ccn(Cc2ccccc2)c1", "Potency": "inactive"},
      {"smiles": "CCCC(C)c1ccccc1O", "note": "(stereo unspecified)", "Potency": "inactive"},
      {"smiles": "CC(C)OC(=O)c1cc2c(OCC(O)CNC(C)(C)C)cccc2[nH]1", "note": "(stereo unspecified)", "Potency": "inactive"},
      {"smiles": "CCc1oc2ccccc2c1C(=O)c1cc(Br)c(O)c(Br)c1", "Potency": "inactive"},
      {"smiles": "O=c1[nH]sc2cc(Cl)ccc12", "Potency": "inactive"},
      {"smiles": "CC1=C(/C=C/C(C)=C/C=C/C(C)=C/C=O)C(C)(C)CCC1", "Potency": "60.8 µM (active)"},
      {"smiles": "CN(C)c1ccc(C2(c3ccc(N(C)C)cc3)OC(=O)c3cc(N(C)C)ccc32)cc1", "Potency": "inactive"},
      {"smiles": "Oc1c(Cl)cc(Cl)c2cccnc12", "Potency": "inactive"},
      {"smiles": "CCCCCCCCOC(=O)c1ccc(O)cc1", "Potency": "inactive"},
      {"smiles": "CCCCCCOC(=O)c1ccc(O)cc1", "Potency": "inactive"},
      {"smiles": "CCCCCCCCCOC(=O)c1ccc(O)cc1", "Potency": "60.3 µM (active)"},
      {"smiles": "COCCCC/C(=N\\OCCN)c1ccc(C(F)(F)F)cc1", "Potency": "inactive"},
      {"smiles": "CCC1OCC(COc2ccc(Oc3ccccc3)cc2)O1", "note": "(stereo unspecified)", "Potency": "inactive"},
      {"smiles": "Cc1onc(-c2ccccc2Cl)c1C(=O)N[C@@H]1C(=O)N2[C@@H]1SC(C)(C)[C@@H]2C(=O)O", "Potency": "inactive"},
      {"smiles": "C[C@H]1[C@H]2CC[C@H]3[C@@H]4CC=C5C[C@@H](N(C)C)CC[C@]5(C)[C@H]4CC[C@]23CN1C", "Potency": "inactive"},
      {"smiles": "O=C(Oc1ccccc1)c1ccccc1C(=O)Oc1ccccc1", "Potency": "inactive"},
      {"smiles": "CN(C/C=C/C#CC(C)(C)C)Cc1cccc2ccccc12", "Potency": "inactive"},
      {"smiles": "CN(C)CCCOC1(Cc2ccccc2)CCCCCC1", "Potency": "inactive"},
      {"smiles": "COC(=O)C1=C(C)NC(C)=C(C(=O)OCCc2ccc(N3CCN(C(c4ccccc4)c4ccccc4)CC3)cc2)C1c1cccc([N+](=O)[O-])c1", "note": "(stereo unspecified)", "Potency": "inactive"},
      {"smiles": "COc1cccc(N)c1", "Potency": "inactive"},
      {"smiles": "CCc1cc(SCc2sc(-c3ccc(C(F)(F)F)cc3)nc2CN2CCN(c3ccc(OC)cc3)CC2)ccc1OCC(=O)O", "Potency": "24.3 µM (active)"},
      {"smiles": "O=C(OC[C@H]1O[C@@H](OC(=O)c2cc(O)c(O)c(OC(=O)c3cc(O)c(O)c(O)c3)c2)[C@H](OC(=O)c2cc(O)c(O)c(OC(=O)c3cc(O)c(O)c(O)c3)c2)[C@@H](OC(=O)c2cc(O)c(O)c(OC(=O)c3cc(O)c(O)c(O)c3)c2)[C@@H]1OC(=O)c1cc(O)c(O)c(OC(=O)c2cc(O)c(O)c(O)c2)c1)c1cc(O)c(O)c(OC(=O)c2cc(O)c(O)c(O)c2)c1", "Potency": "18.5 µM (active)"},
      {"smiles": "c1ccc(CSCc2ccccc2)cc1", "Potency": "inactive"}
    ]}
  ]
}
